Columns and labels:
Experiment in all cases: log2 ratio of Biotin-Ahx-Ub-VS probe labelling (fragment/DMSO); higher = less target engagement (more negative = stronger competition), active = hit call of the paper (q ≤ 0.05, log2 ratio ≤ -1)
Settings in all cases: compound concentration: 200 uM; treatment time: 3 h
OTUD6B = target: T1, OTUD6B (UniProt Q8N6M0)
T1 sequence (whole entry): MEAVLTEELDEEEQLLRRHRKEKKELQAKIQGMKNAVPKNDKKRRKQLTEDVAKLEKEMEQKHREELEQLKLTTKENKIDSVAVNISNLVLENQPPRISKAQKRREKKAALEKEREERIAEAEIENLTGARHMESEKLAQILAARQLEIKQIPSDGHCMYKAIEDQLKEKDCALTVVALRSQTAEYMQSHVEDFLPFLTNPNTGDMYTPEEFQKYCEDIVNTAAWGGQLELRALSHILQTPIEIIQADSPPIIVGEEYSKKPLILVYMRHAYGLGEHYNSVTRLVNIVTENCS
How it was run: (§1)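 Lysate from HEK293T cells, 495 µg per sample in Tris/CHAPS/IGEPAL buffer with protease inhibitors, was treated for 3 h in triplicate with fragment at 200 µM or vehicle. Biotin-Ahx-Ub-VS was next added at 0.5 µM final for 1 h. The labelled DUBs were enriched with NeutrAvidin, digested with LysC and trypsin, and run by diaPASEF LC-MS/MS, with values given as average log2 fragment/vehicle ratios by unpaired t-test on global-median-normalised Spectronaut quantities of proteins with ≥2 unique peptides.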

OTUD7B = target: T2, OTUD7B (UniProt Q6GQQ9)
T2 sequence (whole entry): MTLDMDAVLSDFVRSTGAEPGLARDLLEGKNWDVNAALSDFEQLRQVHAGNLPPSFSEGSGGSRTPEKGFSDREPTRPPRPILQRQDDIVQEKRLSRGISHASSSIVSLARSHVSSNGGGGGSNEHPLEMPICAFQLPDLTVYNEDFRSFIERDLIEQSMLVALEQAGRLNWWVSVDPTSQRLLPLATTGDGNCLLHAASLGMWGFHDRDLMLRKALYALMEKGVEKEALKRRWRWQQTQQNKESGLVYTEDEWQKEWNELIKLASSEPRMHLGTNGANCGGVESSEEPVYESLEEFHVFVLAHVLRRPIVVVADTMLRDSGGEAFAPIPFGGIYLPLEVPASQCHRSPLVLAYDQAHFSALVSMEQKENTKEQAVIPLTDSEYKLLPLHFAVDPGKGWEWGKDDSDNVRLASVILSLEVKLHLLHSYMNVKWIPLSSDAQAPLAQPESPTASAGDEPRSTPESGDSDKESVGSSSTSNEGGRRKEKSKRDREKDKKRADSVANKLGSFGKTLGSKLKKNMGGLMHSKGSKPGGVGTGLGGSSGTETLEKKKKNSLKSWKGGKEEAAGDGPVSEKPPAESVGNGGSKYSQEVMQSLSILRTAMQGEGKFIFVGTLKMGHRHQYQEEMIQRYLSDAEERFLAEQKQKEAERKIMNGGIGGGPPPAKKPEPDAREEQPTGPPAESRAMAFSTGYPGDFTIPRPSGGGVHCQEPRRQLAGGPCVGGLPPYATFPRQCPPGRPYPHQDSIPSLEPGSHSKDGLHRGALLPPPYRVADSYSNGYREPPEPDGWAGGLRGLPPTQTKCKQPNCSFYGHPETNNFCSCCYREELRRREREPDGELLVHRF
How it was run: as §1

PRPF8 = PRPF8 (UniProt Q6P2Q9)
How it was run: as §1

PSMD7 = target: T3, PSMD7 (UniProt P51665)
T3 sequence (whole entry): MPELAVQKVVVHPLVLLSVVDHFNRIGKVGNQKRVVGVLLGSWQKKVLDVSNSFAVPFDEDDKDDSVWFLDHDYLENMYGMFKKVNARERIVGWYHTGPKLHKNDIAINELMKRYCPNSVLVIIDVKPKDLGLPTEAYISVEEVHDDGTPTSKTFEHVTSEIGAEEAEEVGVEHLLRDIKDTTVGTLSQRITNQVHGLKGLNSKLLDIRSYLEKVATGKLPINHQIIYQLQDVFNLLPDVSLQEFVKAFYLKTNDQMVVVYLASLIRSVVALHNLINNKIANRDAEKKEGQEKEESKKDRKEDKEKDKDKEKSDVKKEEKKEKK
How it was run: as §1

UCHL1 = UCHL1 (UniProt P09936)
How it was run: as §1

UCHL3 = target: T4, UCHL3 (UniProt P15374)
T4 sequence (whole entry): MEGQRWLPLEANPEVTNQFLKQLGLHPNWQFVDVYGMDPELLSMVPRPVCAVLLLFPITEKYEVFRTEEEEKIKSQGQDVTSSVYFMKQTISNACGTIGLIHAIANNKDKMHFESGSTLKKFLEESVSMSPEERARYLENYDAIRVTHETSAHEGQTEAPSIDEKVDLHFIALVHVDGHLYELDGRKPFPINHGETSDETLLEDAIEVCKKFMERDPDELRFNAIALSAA
How it was run: as §1

UCHL5 = target: T5, UCHL5 (UniProt Q9Y5K5)
T5 sequence (whole entry): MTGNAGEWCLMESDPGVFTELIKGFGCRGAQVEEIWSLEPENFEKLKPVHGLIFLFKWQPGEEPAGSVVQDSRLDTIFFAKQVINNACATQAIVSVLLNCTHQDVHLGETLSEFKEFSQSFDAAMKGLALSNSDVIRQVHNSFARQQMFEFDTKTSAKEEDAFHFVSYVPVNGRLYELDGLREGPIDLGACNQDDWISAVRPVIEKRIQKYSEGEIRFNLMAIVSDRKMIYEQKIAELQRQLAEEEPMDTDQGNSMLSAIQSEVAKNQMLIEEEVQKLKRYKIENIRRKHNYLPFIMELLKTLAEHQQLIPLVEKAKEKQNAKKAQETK
How it was run: as §1

USP10 = USP10 (UniProt Q14694)
How it was run: as §1

USP15 = target: T6, USP15 (UniProt Q9Y4E8)
T6 sequence (whole entry): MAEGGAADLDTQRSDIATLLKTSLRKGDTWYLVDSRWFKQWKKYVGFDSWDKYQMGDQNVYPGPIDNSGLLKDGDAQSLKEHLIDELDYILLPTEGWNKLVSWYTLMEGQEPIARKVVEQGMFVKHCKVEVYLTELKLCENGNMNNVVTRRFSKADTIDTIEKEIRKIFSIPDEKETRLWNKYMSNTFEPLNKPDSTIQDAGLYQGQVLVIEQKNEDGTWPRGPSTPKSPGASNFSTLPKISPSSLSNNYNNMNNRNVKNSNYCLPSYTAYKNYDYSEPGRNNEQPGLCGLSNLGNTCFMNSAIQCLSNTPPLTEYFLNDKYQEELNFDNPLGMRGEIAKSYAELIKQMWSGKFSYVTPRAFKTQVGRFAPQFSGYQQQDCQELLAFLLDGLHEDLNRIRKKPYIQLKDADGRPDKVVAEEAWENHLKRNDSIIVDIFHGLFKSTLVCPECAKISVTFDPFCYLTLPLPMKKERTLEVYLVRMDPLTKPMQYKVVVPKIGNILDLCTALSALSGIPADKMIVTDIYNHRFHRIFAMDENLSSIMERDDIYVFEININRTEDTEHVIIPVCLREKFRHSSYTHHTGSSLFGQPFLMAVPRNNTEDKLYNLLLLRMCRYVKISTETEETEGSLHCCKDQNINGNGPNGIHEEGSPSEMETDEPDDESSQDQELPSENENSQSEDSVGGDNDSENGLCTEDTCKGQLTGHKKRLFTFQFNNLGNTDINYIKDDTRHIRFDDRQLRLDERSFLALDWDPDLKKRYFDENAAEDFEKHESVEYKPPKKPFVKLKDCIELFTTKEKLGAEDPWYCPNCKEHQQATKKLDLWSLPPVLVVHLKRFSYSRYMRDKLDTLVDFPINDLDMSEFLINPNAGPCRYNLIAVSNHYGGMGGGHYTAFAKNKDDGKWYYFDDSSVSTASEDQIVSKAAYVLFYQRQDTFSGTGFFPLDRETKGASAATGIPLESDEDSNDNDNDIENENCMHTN
How it was run: as §1

USP16 = USP16 (UniProt Q9Y5T5)
How it was run: as §1

Measured: log2 ratio of Biotin-Ahx-Ub-VS probe labelling

USP10, sequence (Q14694 whole entry): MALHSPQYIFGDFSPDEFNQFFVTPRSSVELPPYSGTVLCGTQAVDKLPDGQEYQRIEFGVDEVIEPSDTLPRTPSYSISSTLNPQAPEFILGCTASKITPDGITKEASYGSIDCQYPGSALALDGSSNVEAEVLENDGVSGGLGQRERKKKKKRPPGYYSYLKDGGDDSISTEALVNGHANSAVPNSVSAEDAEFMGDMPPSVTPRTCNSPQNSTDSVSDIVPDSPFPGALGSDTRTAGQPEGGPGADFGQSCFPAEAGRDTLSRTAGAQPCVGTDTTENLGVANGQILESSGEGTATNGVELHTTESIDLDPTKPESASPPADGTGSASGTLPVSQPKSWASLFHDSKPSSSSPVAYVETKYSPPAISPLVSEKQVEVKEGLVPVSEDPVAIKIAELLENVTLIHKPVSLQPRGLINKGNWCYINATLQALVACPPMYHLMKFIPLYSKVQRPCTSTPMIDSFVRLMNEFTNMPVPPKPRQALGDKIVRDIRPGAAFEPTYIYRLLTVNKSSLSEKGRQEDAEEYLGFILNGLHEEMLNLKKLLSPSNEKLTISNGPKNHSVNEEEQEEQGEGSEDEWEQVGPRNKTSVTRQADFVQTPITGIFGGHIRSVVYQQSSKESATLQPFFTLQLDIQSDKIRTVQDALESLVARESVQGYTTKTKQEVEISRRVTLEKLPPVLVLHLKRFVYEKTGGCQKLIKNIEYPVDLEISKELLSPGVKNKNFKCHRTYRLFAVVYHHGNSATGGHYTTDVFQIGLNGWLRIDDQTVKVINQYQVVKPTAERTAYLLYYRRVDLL
USP16, sequence (Q9Y5T5 whole entry, looked up): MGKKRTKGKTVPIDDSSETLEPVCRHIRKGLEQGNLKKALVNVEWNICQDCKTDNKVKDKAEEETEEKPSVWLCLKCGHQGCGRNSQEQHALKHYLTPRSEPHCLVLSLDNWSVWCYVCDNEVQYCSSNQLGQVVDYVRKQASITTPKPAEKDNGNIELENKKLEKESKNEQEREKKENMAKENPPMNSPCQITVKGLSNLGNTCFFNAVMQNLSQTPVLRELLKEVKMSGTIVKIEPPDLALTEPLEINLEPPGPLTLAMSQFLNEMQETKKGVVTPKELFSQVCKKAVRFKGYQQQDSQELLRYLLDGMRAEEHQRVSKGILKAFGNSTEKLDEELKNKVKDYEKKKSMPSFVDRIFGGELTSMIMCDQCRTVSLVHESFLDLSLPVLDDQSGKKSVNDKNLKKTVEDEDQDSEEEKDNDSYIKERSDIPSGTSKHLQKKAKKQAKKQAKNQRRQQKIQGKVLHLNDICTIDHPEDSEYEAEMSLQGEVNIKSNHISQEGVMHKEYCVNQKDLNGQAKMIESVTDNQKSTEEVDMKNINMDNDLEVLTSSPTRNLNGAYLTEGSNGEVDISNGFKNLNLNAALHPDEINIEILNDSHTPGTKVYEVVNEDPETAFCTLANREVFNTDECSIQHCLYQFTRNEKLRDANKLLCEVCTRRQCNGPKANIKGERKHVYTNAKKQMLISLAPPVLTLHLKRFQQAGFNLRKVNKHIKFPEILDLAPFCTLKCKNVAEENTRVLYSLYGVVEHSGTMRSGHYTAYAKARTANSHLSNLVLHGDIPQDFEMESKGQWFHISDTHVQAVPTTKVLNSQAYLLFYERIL
UCHL1, sequence (P09936 whole entry, looked up): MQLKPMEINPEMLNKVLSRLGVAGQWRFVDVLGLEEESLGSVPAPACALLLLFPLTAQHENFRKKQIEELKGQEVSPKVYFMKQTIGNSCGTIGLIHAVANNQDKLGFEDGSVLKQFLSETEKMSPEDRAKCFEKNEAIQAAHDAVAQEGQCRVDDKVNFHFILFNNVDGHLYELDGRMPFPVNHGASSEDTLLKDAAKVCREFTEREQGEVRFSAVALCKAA

COc1ccccc1C(C)NC(=O)CCl (stereo not given)
active: UCHL1 -1.47 | UCHL3 -1.18
inactive: OTUD6B -0.401 | OTUD7B -0.997 | PRPF8 -0.14 | PSMD7 -0.451 | UCHL5 -0.318 | USP10 -0.0811 | USP15 -0.251 | USP16 -0.386

Reference: the supplement of paper PMC11732987, “Enantioselective OTUD7B fragment discovery through chemoproteomics screening and high-throughput optimisation” (Communications Chemistry, 2025)
